# What was measured:
# Experiment in all cases: PBM binding z-score (relative to random genomic background probes); higher = stronger binding; sequences stand for … in GC…GCGATTGACAGCGTAGAATGAAGG
# [1] = test system: FXR:RXRa (NR concentration 270 nM, RXRa partner concentration 90 nM)
# Procedure, shortened: (§1)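 Random background probes are the reference for binding z-scores. These scores derive from regression-normalized fluorescence on custom Agilent 4×180K protein-binding microarrays incubated 1 h with ligand-free nuclear receptor dimers. Binding was detected with antibodies against each partner (one per run).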
# [2] = test system: LXRa:RXRa (NR concentration 270 nM, RXRa partner concentration 90 nM)
# Procedure, shortened: as §1
# [3] = test system: LXRa homodimer (NR concentration 270 nM)
# Procedure, shortened: as §1
# [4] = test system: LXRb:RXRa (NR concentration 270 nM, RXRa partner concentration 90 nM)
# Procedure, shortened: as §1
# [5] = test system: LXRb homodimer (NR concentration 270 nM)
# Procedure, shortened: as §1
# [6] = test system: PPARa:RXRa (NR concentration 270 nM, RXRa partner concentration 90 nM)
# Procedure, shortened: as §1
# [7] = test system: PPARg:RXRa (NR concentration 180 nM, RXRa partner concentration 90 nM)
# Procedure, shortened: as §1
# [8] = test system: PPARg:RXRa 270nM:90nM, anti-RXR (NR concentration 270 nM, RXRa partner concentration 90 nM)
# Procedure, shortened: as §1
# [9] = test system: PPARg:RXRa 30nM:10nM, anti-RXR (NR concentration 30 nM, RXRa partner concentration 10 nM)
# Procedure, shortened: as §1
# [10] = test system: PPARg:RXRa 90nM:30nM, anti-RXR (NR concentration 90 nM, RXRa partner concentration 30 nM)
# Procedure, shortened: as §1
Sequence,PBM binding z-score [1],PBM binding z-score [2],PBM binding z-score [3],PBM binding z-score [4],PBM binding z-score [5],PBM binding z-score [6],PBM binding z-score [7],PBM binding z-score [8],PBM binding z-score [9],PBM binding z-score [10]
AGAACGAGGGCACGCTGAGTTGATAGCGGAGTAG,1.07,0.591,-0.337,0.0446,-0.975,1.83,1.78,1.71,-0.0619,0.703
CCTACTGGGCCATCAGGTCTTTGATATCAACGTT,-0.207,-0.321,-0.21,-0.159,-0.568,0.508,0.773,1.66,0.0943,1.01
ATCGAAAGGTCGTAAGGTGAGTATACAGAAAGGC,4.53,3.79,0.462,2.98,0.6,4.62,3.45,3.46,1.6,2.5
CGAACCAGGTCATTGACAGGACAGTGAATAGTAA,5.53,3.65,0.747,2.7,0.324,4.37,4.46,4.07,0.956,2.96
TCATGTAGGTAAACAGGTGAAAGTCCGTAAGTTA,0.441,0.537,-0.185,0.487,-0.709,2.46,3.06,3.74,3.38,3.64
CCAGACAGGTGAGAAGGCAACTCAGCCTCGATTA,0.0587,-0.0895,-0.234,-0.403,-0.663,0.376,0.575,0.793,-0.21,0.329
TGATATAGGTAAAAGGTGAAAGTCGGTGTGGTAA,1.72,1.59,0.194,1.96,0.256,5.88,9.54,8.88,8.67,9.7
CCAGACAGGTGAGAAGGAAACTCAGCCTCGATTA,0.0152,-0.159,0.111,-0.146,-0.36,0.0665,0.519,0.482,-0.0162,0.249
TCTGCTAGGTCAACGATGGTCAGCTGATCTGCTA,3.18,2.66,-0.222,1.72,0.146,3.35,2.72,3.15,1.81,2.66
CTACCAAGGTGTACAAGGTCGTTGATTACTATTC,0.534,0.766,0.255,1.26,-0.288,1.31,0.268,0.583,-0.154,0.498
ACTAGCAGGCCAAGTTTGGCTCACTCAAACAAAG,-0.477,-0.516,-0.635,-0.722,-0.853,-0.363,-0.294,-0.625,-0.674,-0.715
ACTAGTTGGTTAGCTGAGGTCACACACAATTCGG,2.92,3.56,3.63,3.49,0.944,3.95,1.63,2.35,0.884,1.41
TCTTGTAGATCAAAGGTTAAGAAAGCCGAAGCCT,1.74,1.97,-0.166,2.14,-0.146,4.65,8.31,8.09,9.09,8.69
GCTGCTAGGTCAGGTCGGTCAGCTAACGGGTACG,1.34,1.02,0.025,0.546,-0.437,1.77,0.669,1.4,-0.193,0.397
ATCTCTAGGTAAGACTCAGTTCAGTGATGAACGC,0.343,0.402,0.634,0.249,0.676,0.268,0.294,0.427,0.243,0.302
ATCTGTAGGTTAGCTGGGGTCATTCAGACTAGGC,3.92,6.12,3.25,4.61,1.64,4.22,2.15,3.26,0.98,2.02
TTAATGAGGTTAAAGATCAGGGAACGTGGCGTCG,3.44,3.14,0.612,2.28,0.716,5.01,6.53,7.02,6.34,7.88
TAGCCTAGGTCAATCAGGGGCCAGTATAGAAAGC,3.77,2.77,0.313,2.59,0.0516,3.34,2.24,2.28,0.674,1.76
AGAATGAGGTTAGTAAGATCAGGGAATTGCGGTC,0.169,0.283,-0.393,0.342,-0.18,1.6,1.07,1.06,0.16,0.634
TTTATTAGTTGATTAGGGCAACCGAAACAGCGGA,0.664,0.617,0.865,0.942,1.33,1.15,0.565,1.71,1.69,1.72
AATACAGGGTCTCTAGGCCAGAGTAGGTACGAAT,-0.207,-0.38,-0.356,-0.392,-0.462,-0.078,0.645,0.0123,-0.245,-0.282
ATCTCTAGCTAAAGATAGTTCAGTGAATGCAAAT,-0.338,-0.141,0.164,0.199,0.452,0.345,0.318,-0.271,-0.0381,-0.201
TGAATGAGGTTAAAGATCAGGGTACGTGGCGTCG,2.96,2.35,-0.149,1.67,0.353,4.43,5.59,6.33,4.71,6.42
ACTTACGGGTCAACGAGGTTATAGCACGCGTATA,6.51,5.39,0.989,4.36,0.794,5.52,5.71,5.48,2.87,4.14
TTACCAAGATGAAAGGTCGTTGATGCACGCCTTG,1.32,1.82,0.225,1.6,-0.121,3.04,3.53,5.28,3.89,5.86

Sequence,PBM binding z-score [1],PBM binding z-score [2],PBM binding z-score [3],PBM binding z-score [4],PBM binding z-score [5],PBM binding z-score [6],PBM binding z-score [7],PBM binding z-score [8],PBM binding z-score [9],PBM binding z-score [10]
CATACAGGGTCAGCTAGGCCAGAGGAGGGACGGC,4.49,3.1,-0.068,2.08,0.388,4.31,3.63,2.81,0.595,1.67
GCTCGGAGGACAAGGTCAGACCTTTGTCCGTAGA,2.03,2.52,-0.219,1.95,0.0255,3.08,1.88,2.61,-0.0164,1.74
AGTCAAAGTTCAGGACCAGGTAACGTAAAGCACG,4.33,3.63,1.19,1.72,0.134,3.32,4.94,4.9,2.16,4.19
GCGACTGGGGCATCAGCAGGTTACAATAACTTAA,-0.294,-0.143,-0.328,0.834,-0.691,1.24,1.02,0.768,-0.192,0.171
ATACCAAGGTGATCGTGAGGTAGTTGATACTAAC,0.206,-0.121,-0.314,-0.148,-0.349,0.00448,0.267,-0.218,-0.0247,-0.173
ATACCAAGGTGATCGGGAGGTCGTTGATACTAAC,1.36,0.921,0.848,1.34,0.329,1.55,0.591,0.404,0.193,0.12
GCAGACAGGAGAAACGCAGGTAACTCAGGGTGGC,-0.504,-0.393,-0.471,-0.777,-1.34,-0.523,0.376,-0.659,-0.781,-0.611
CGTCCAAGTTCAAAGGTCAGTGAAGAGATGACGG,6.81,5.86,2.94,4.98,1.4,5.95,6.58,6.54,4.28,6.22
ACATACGGGTCAACGAGGTTATAGCACGCGTATA,5.59,4.74,0.827,3.97,0.73,5.39,5.65,4.94,1.99,3.86
ATATGTAGGTTACATCCGGATCATTCAGGCTATG,0.642,3.17,0.493,1.65,0.498,3.35,5.19,4.14,1.64,3.4
CAAACTAGGTCAAAGTTCAAAGTCGAGCCAACCA,7.56,6.56,5.94,5.99,2.08,7.43,13.3,10.7,12.3,12.8
CCTAGCAGGCCAATCTGGCTCACTCAAGGCTTGA,-0.716,-0.911,-0.459,-0.999,-0.737,-0.434,-0.54,-0.642,-0.916,-1.12
ATATGTAGGTTATCGGGTGATTCAGTTTGCGCAT,0.87,1.16,0.949,1.33,0.879,3.39,5.08,5.04,2.59,4.28
AGAACGAGGGCAATGAGTTGCTAGCACGGGTGGC,0.0307,-0.027,-0.614,-0.476,-0.767,1.23,1.05,0.875,-0.288,0.214
CCTCGGAGGACAGGAGGTCAGAGCTGTCCGCTTT,1.56,1.79,0.686,1.2,-0.929,1.96,-0.08,0.65,-0.913,-0.13
TCATATAGGTAAAAGGTAAAAGTCGGTGTGGTAA,1.72,1.53,0.146,1.47,0.114,4.59,7.89,7.76,7.87,8.16
CGTCCAAAGTCATAGGAGGTCAGTGAAGACAGAT,2.25,4.11,1.4,2.44,0.026,2.82,0.638,0.912,-0.0337,0.296
GCTAGCAGGTCATTTGGGTCACTCAATGACGGGC,5.14,3.76,2.34,3.32,0.927,4.37,3.89,4.06,1.29,2.66
GCTGCTAGGTCACGTTGGTCAGCTAACGGGTACG,3.59,2.38,0.0398,1.73,-0.378,3.5,3.91,3.87,1.1,2.79
CCTTACGGGTCACGAGGTTATAGCTCGACGAGCG,6.98,4.79,0.064,3.92,0.048,6.3,7.52,6.72,3.42,5.91
TGAATGAGGTTATCAGATCAGGGAACGTTGCAAA,1.75,1.5,-0.39,1.18,-0.266,3.2,1.74,2.18,0.777,1.28
TGAATGAGGTTGAAGATCAGGGAACGTGGCGTCG,0.0849,0.195,-0.576,-0.271,0.232,0.989,1.11,2.33,0.813,1.97
CATACAGGGTCAGCTAGGCAAGAGTAGGGACGGC,4.09,2.76,-0.331,1.96,0.0161,4.34,3.37,3.02,0.458,1.77
CGAACTAGGTCATTGACAGGACATTGAATAGTAA,3.53,3.53,1.19,2.32,0.107,4.56,7.27,6.42,4.27,5.95

# — the supplement of paper PMC6555819
